According to PubChem BioAssay (EPA / NIEHS):
Records with an inconclusive call do not appear. Active and inactive are the calls of the source. Rule for the calls, unless noted: active = hit-call score of the fitted dose curve at least 0.9, where 1 is the maximum; inactive = score below 0.9.

Tests used:
[1] = ACEA_ER_80hr: ACEA Biosciences xCELLigence Real-Time Cell Analysis on Estrogen Receptor Agonism for Proliferation (AID 2282667; active = hit-call score of the fitted dose curve at least 0.9, where 1 is the maximum); conditions: T47D proliferation, impedance (xCELLigence), 80 h
How it was run: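 Impedance readout (RT-CES) of T47D proliferation at 80 h post-dose; gain of signal vs DMSO baseline. Compounds: 8 conc, 1:4 serial, top 100 uM final, ≤0.5% DMSO; biological duplicate.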

[2] = ATG_CRE_CIS: Attagene CIS-FACTORIAL HepG2 Assay for human cAMP Responsive Element (CRE) binding protein 3 (AID 2282926); conditions: HepG2 CRE cis-reporter, Attagene multiplexed mRNA; actives raise or lower the signal
How it was run: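 Readout: fluorescently labelled reporter transcripts resolved by capillary electrophoresis after RT-PCR, taken 24 h post-dosing in transfected HepG2. Endogenous transcription factor activity drives each cis-element reporter; gain or loss of signal fitted relative to DMSO control.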

[3] = target: CCAAT/enhancer-binding protein beta (Homo sapiens) (UniProt P17676); assay: ATG_C_EBP_CIS: Attagene CIS-FACTORIAL HepG2 Assay for human CCAAT/Enhancer Binding Protein (C/EBP) beta (AID 2282927); conditions: HepG2 Attagene cis-factorial transcription factor reporter; actives raise or lower the signal
CCAAT/enhancer-binding protein beta (Homo sapiens), sequence (P17676 whole entry, looked up): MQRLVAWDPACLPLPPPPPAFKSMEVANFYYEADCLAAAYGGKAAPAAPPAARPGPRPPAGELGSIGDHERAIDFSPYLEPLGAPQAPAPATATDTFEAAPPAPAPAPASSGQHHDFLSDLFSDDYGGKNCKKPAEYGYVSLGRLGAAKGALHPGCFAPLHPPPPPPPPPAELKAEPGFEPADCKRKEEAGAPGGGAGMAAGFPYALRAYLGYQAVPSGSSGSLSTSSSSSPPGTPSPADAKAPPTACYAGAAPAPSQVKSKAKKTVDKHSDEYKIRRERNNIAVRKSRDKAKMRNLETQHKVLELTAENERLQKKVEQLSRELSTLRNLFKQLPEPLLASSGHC
How it was run: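 HepG2, transient MRTU transfection, 24 h treatment. RT-PCR plus CE fluorescence; DMSO negative control, bidirectional fit.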

[4] = ATG_DR4_LXR_CIS: Attagene CIS-FACTORIAL HepG2 Assay for human Liver X Receptor (LXR), DR4 submotif (AID 2282929); conditions: HepG2 Attagene DR4 cis-reporter, mRNA transcription; actives raise or lower the signal
How it was run: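 After transient transfection with multiplexed cis-promoter reporter units, HepG2 cells received test chemicals for 24 h. Reporter mRNA induction, detected by fluorescence after RT-PCR and capillary electrophoresis, was scored relative to DMSO.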

[5] = target: Aryl hydrocarbon receptor (Homo sapiens) (UniProt P35869); assay: ATG_Ahr_CIS: Attagene CIS-FACTORIAL HepG2 Assay for human Aryl Hydrocarbon Receptor (Ahr) (AID 2282930); conditions: HepG2 AhR cis-factorial reporter transcription; actives raise or lower the signal
Aryl hydrocarbon receptor (Homo sapiens), sequence (P35869 whole entry, looked up): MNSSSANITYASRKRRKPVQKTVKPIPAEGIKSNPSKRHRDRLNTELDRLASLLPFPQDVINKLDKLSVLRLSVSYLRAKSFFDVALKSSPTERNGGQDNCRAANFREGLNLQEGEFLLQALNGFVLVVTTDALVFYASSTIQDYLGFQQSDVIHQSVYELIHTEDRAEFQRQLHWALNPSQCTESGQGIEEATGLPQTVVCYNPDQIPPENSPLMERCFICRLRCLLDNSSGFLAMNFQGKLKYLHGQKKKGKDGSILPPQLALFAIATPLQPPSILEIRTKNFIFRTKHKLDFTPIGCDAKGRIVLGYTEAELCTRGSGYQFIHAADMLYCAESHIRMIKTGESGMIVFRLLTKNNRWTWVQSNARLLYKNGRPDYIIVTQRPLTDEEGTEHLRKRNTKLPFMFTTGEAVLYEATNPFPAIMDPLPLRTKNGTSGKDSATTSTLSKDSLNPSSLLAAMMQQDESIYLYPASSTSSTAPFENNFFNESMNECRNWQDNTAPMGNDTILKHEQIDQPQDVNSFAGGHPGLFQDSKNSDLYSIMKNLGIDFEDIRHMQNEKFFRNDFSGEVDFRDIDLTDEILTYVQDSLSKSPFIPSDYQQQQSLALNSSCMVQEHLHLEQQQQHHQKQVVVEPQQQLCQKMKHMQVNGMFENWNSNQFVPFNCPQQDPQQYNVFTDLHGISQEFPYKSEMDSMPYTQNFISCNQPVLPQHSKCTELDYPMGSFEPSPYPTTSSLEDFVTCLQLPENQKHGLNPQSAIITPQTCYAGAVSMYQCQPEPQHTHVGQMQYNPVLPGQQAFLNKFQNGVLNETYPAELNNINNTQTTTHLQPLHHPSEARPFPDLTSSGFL
How it was run: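 Endogenous factor activity is tracked through cis-promoter reporter units transfected into HepG2 cells. Transcript levels at 24 h are read by fluorescent RT-PCR and capillary electrophoresis, with activity in either direction scored relative to DMSO.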

[6] = ATG_AP_1_CIS: Attagene CIS-FACTORIAL HepG2 Assay for human Activator Protein 1 (AP-1) (AID 2282931); conditions: HepG2 Attagene cis-factorial AP-1 reporter mRNA; actives raise or lower the signal
How it was run: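 After 24 h incubation with test chemical, RNA from transfected HepG2 cells was reverse-transcribed, amplified, fluorescently labelled and digested before capillary electrophoresis. Reporters were driven by cis-regulatory promoters; activity fitted bidirectionally versus DMSO.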

[7] = ATG_AP_2_CIS: Attagene CIS-FACTORIAL HepG2 Assay for human Activator Protein 2 (AP-2) (AID 2282932); conditions: HepG2 AP-2 cis-reporter, Attagene transcription factor profiling; actives raise or lower the signal
How it was run: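 Liver-derived HepG2 line, cis-reporter system measuring endogenous factors; 24 h dosing; reporter mRNA detected by fluorescent RT-PCR and capillary electrophoresis.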

[8] = ATG_BRE_CIS: Attagene CIS-FACTORIAL HepG2 Assay for human Bone Morphogenetic Protein (BMP) Response Element (BRE) (AID 2282933); conditions: HepG2 BMP response element reporter, Attagene transcription factor profiling; actives raise or lower the signal
How it was run: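 A HepG2 multiplex reporter system measured inducible reporter mRNA 24 h post-dosing. Detection: RT-PCR, 6-FAM primer extension, HpaI digestion, capillary electrophoresis. Activity fitted bidirectionally relative to DMSO.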

[9] = target: Retinoic acid receptor alpha (Homo sapiens) (UniProt P10276); assay: ATG_DR5_RAR_CIS: Attagene CIS-FACTORIAL HepG2 Assay for human Retinoic Acid Receptor Alpha (RARE), DR5 submotif (AID 2282934); conditions: HepG2 Attagene cis-factorial RARE DR5 reporter, mRNA; actives raise or lower the signal;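 for AC50: reporter responds to endogenous RAR alpha beta and gamma in HepG2 not RARA alone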
Retinoic acid receptor alpha (Homo sapiens), sequence (P10276 whole entry, looked up): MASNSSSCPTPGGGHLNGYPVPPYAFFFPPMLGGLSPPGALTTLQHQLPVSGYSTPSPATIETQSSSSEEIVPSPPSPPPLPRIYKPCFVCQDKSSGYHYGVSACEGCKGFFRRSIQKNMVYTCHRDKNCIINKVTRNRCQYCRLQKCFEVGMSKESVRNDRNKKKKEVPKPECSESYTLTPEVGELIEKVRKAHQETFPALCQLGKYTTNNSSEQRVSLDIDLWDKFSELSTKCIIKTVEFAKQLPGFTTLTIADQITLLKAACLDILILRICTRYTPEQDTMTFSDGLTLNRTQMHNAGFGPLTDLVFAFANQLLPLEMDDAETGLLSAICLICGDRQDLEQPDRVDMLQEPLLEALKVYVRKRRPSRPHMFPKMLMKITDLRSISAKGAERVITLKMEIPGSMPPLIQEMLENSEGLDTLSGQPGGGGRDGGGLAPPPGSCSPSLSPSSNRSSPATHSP
How it was run: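 After 24 h of chemical exposure, transiently transfected HepG2 cells were lysed for total RNA; the DR5-regulated reporter transcript was quantified via RT-PCR and capillary electrophoresis, with activity fitted bidirectionally against DMSO.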

[10] = target: Transcription factor E2F1 (Homo sapiens) (UniProt Q01094); assay: ATG_E2F_CIS: Attagene CIS-FACTORIAL HepG2 Assay for human E2F Transcription Factor 1 (AID 2282935); conditions: HepG2 Attagene cis-reporter, E2F reporter RNA transcripts; actives raise or lower the signal
Transcription factor E2F1 (Homo sapiens), sequence (Q01094 whole entry, looked up): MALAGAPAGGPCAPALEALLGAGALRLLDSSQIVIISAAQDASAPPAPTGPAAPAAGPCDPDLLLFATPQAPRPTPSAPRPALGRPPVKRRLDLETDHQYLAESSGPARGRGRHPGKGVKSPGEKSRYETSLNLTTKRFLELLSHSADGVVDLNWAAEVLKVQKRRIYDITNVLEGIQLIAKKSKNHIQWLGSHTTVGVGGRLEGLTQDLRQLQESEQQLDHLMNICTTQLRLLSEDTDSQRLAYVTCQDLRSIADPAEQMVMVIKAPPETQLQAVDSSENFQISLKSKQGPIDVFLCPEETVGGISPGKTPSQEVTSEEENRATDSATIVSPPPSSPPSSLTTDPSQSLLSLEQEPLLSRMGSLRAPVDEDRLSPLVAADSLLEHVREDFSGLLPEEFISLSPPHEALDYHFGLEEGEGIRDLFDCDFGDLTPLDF
How it was run: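 Liver-derived HepG2 cells expressing transfected promoter-driven reporter units received test chemical for 24 hours. Signal gains or losses were fitted bidirectionally against DMSO.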

[11] = ATG_E_Box_CIS: Attagene CIS-FACTORIAL HepG2 Assay for human Enhancer Box (E-box) (AID 2282936); conditions: HepG2 E-box cis-reporter transcription, actives raise or lower the signal
How it was run: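 In this cell-based setup, HepG2 cells bearing transfected promoter-driven reporter units were exposed to chemicals for 24 h; reporter transcripts were amplified, 6-FAM-labelled, cut with HpaI and sized by capillary electrophoresis.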

[12] = ATG_M_61_CIS: Attagene CIS-FACTORIAL HepG2 Assay for M61 Transcription Factor (Internal Marker) (AID 2282937); conditions: HepG2 Attagene CIS-FACTORIAL M61 internal marker reporter; actives raise or lower the signal
How it was run: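 Using transiently transfected HepG2 liver cells, reporter transcript levels were assessed 24 h post-dosing by RT-PCR and capillary electrophoresis. Changes in either direction were fitted relative to DMSO controls.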

[13] = ATG_EGR_CIS: Attagene CIS-FACTORIAL HepG2 Assay for human Early Growth Response 1 (EGR1) (AID 2282938); conditions: HepG2 Attagene CIS-FACTORIAL EGR reporter mRNA; actives raise or lower the signal
How it was run: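 Fluorescent capillary-electrophoresis signal of reporter cDNA fragments serves as read-out. HepG2 cells bear transiently transfected cis-promoter reporter units and are exposed 24 h; gain- or loss-of-signal is fitted against DMSO.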

[14] = ATG_M_19_CIS: Attagene CIS-FACTORIAL HepG2 Assay for M19 Transcription Factor (Internal Marker) (AID 2282939); conditions: HepG2 Attagene CIS-FACTORIAL M19 internal marker reporter; actives raise or lower the signal
How it was run: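 Chemical-treated HepG2 (24 h) with MRTU constructs; reporter transcripts detected by fluorescent RT-PCR fragment analysis on capillary electrophoresis. Internal background marker, DMSO as baseline.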

[15] = ATG_ERE_CIS: Attagene CIS-FACTORIAL HepG2 Assay for Estrogen Response Element (ERE) (AID 2282940); conditions: HepG2 ERE cis-reporter, Attagene RNA transcript; actives raise or lower the signal
How it was run: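 Human liver cells (HepG2) bearing transiently transfected, promoter-regulated reporter units were exposed 24 h. Reporter mRNA induction was detected by capillary electrophoresis of labelled RT-PCR products and fitted bidirectionally to DMSO.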

[16] = ATG_Ets_CIS: Attagene CIS-FACTORIAL HepG2 Assay for human Erythroblast Transformation Specific (ETS) (AID 2282941); conditions: HepG2 ETS cis-reporter transcription, actives raise or lower the signal
How it was run: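 Cis-regulated reporter mRNA induction in HepG2 (transient transfection), 24 h exposure, RT-PCR plus capillary electrophoresis detection; DMSO serves as negative control and baseline.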

[17] = target: Hepatocyte nuclear factor 3-beta (Homo sapiens) (UniProt Q9Y261); assay: ATG_FoxA2_CIS: Attagene CIS-FACTORIAL HepG2 Assay for human Forkhead box A2 (FOXA2) (AID 2282942); conditions: HepG2 cis-reporter transcription factor activity, 24 h; actives raise or lower the signal
Hepatocyte nuclear factor 3-beta (Homo sapiens), sequence (Q9Y261 whole entry, looked up, the tested form may be a part): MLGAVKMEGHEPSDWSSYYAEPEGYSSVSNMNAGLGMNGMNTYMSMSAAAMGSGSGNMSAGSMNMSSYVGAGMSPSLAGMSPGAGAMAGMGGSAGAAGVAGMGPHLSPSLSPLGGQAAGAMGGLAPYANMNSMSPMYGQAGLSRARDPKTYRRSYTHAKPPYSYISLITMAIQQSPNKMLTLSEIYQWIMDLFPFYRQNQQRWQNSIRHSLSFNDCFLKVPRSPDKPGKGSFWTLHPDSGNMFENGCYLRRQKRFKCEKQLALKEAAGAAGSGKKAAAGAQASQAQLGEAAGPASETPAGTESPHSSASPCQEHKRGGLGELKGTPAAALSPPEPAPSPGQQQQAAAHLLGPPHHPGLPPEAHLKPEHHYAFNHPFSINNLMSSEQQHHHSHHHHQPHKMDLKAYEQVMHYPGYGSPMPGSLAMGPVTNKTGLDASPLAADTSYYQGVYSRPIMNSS
How it was run: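 Fluorescence signal of reporter cDNA fragments, separated by capillary electrophoresis, reflects endogenous transcription factor activity in transfected HepG2 after 24 h. Both increases and decreases fitted against DMSO.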

[18] = ATG_FoxO_CIS: Attagene CIS-FACTORIAL HepG2 Assay for human Forkhead box O (FoxO) (AID 2282943); conditions: HepG2 Attagene cis-reporter, FoxO element, mRNA; actives raise or lower the signal
How it was run: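 Transfected HepG2 reporter cells exposed to test chemical for 24 h; reporter RNA measured by reverse transcription, PCR and fluorescent capillary electrophoresis; curves fitted for increases and decreases against DMSO.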

[19] = ATG_GATA_CIS: Attagene CIS-FACTORIAL HepG2 Assay for human GATA Binding Protein (AID 2282944); conditions: HepG2 GATA cis-element reporter, Attagene multiplex mRNA; actives raise or lower the signal
How it was run: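 Transfected cis-reporter HepG2 cells were treated with chemicals for 24 hours. Total RNA was then converted to cDNA, amplified with reporter-specific primers and analysed by fluorescent capillary electrophoresis, using DMSO-treated wells as baseline.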

Measured: AC50

Oc1ccc(/C=C/c2cc(O)cc(O)c2)cc1
active: [4] 100 µM | [15] 6.81 µM | [16] 153 µM
inactive: all other assays above

CO[Si](C)(C)OC
not listed: [5]
inactive: all other assays above

C=C(C)C1CC=C(C)CC1 (configuration not stated)
not listed: [5] | [9]
inactive: all other assays above

CCOc1ccc(NC(N)=O)cc1
not listed: [4]
inactive: all other assays above

CCCc1ccc(O)c(OC)c1
not listed: [4] | [7] | [14]
inactive: all other assays above

CCCC=C(C=O)CC
active: [5] 100 µM
not listed: [11]
inactive: all other assays above

Nc1ccnc(=O)[nH]1
not listed: [15]
inactive: all other assays above

C=CC(=O)O[C@H]1C[C@@H]2CC[C@@]1(C)C2(C)C
active: [2] 180 µM | [6] 75.3 µM | [7] 100 µM | [9] 177 µM | [11] 25.3 µM | [13] 100 µM | [14] 157 µM
not listed: [15]
inactive: all other assays above
